In PubChem BioAssay (NCI):
Compounds without any hit were thinned out: in the full panel of roughly 83,000, 20% have a hit.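 For each line, cells grew in 96-well plates with the test compound present at a single concentration for 48 hours.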 Unmarked numbers belong to inactive results. The source made the active and inactive calls. The calls were made as follows: active = growth percent below 10; inactive = the rest.

What was measured:
Assay in all cases: NCI-60 one-dose screen, 48 h (100 = growth as untreated, 0 = no growth, -100 = all killed)
Details in all cases: 10 µM unless noted
[1] = tested on: SK-MEL-2 melanoma
[2] = tested on: EKVX NSCLC
[3] = tested on: SN12C renal
[4] = tested on: UO-31 renal
[5] = tested on: ACHN renal
[6] = tested on: CAKI-1 renal
[7] = tested on: A498 renal
[8] = tested on: CCRF-CEM leukemia
[9] = tested on: MOLT-4 leukemia
[10] = tested on: TK-10 renal

| Compound | growth [1] | growth [2] | growth [3] | growth [4] | growth [5] | growth [6] | growth [7] | growth [8] | growth [9] | growth [10] |
| --- | --- | --- | --- | --- | --- | --- | --- | --- | --- | --- |
| CN1CCN(c2ccc(Nc3nc(NCCCNS(=O)(=O)c4ccccc4)c4sccc4n3)cc2)CC1 | 106% | 97.6% | 72.7% | 69.2% | 20.2% | 30.8% | 131% | 37.9% | 26% |  |
| CN1CCN(Cc2ccc(NC(=O)c3cncc(C#Cc4cnc5ccc(NCCO)nn45)c3)cc2C(F)(F)F)CC1 | -89% (active) | -0.668% (active) | 1.09% (active) | 58.4% | 8.5% (active) | -3.82% (active) | -94.3% (active) | 9.38% (active) | 3.21% (active) |  |
| COc1ccc(C2CC(c3cccc(OCCCCOc4cccc(C5=NN(C(C)=O)C(c6ccc(OC)cc6)C5)c4)c3)=NN2C(C)=O)cc1 (stereo unspecified) | 59.7% | 46.3% | 79.9% | 54.7% | 67.2% | 54.1% | 75.8% | 63.8% | 57.4% |  |
| CN1CCN(Cc2ccc(/C=N/Nc3ccnc4cc(Cl)ccc34)cc2)CC1 | 113% | 82.6% | 87.9% | 78.8% | 90.5% | 77.5% | 111% | 56.9% | 63.1% |  |
| COc1ccc2c(c1)c(-c1nnc(N)nc1-c1c[nH]c3ccc(F)cc13)cn2C | 36.3% | 55.5% | 69.5% | 75.6% | 64.5% | 41.6% | 27.5% | 22.3% | 26.2% |  |
| CN1CCC[C@]2(C)[C@H]3CC[C@@H]4[C@@H]5[C@H]6OC[C@@]5(CCC6(C)C)CC[C@@]4(C)[C@]3(C)CC[C@H]2C1(C)C | 108% | 99.6% | 88.9% | 91.5% | 86.9% | 10.4% | 90.1% | 66.4% | 37.7% |  |
| CN1CCN(CC#CCn2c3c(c4ccccc42)C[C@]2(C)[C@H]4CC=C5[C@@H]6CC(C)(C)CC[C@]6(C(=O)N6CCOCC6)CC[C@@]5(C)[C@]4(C)CC[C@H]2C3(C)C)CC1 | 119% | 75.2% | 81.1% | 56.5% | 93% | 64.5% | 92.4% | 35% | 33.9% |  |
| N#Cc1c(-c2cccs2)cc(-c2cnccn2)nc1SCC(=O)N/N=C/c1ccncc1 | 121% | 99% | 110% | 88.4% | 109% | 95.9% | 116% | 103% | 117% |  |
| NC(N)=NS(=O)(=O)c1ccc(N=Nc2c(N)nn(-c3ccc([N+](=O)[O-])cc3[N+](=O)[O-])c2N)cc1 | 106% | 99% | 101% | 82.5% | 101% | 90.5% | 94.5% | 97.7% | 99.4% |  |
| Cc1cc(C)cc(NC2=C(Cl)C(=O)c3nc(C)ccc3C2=O)c1 | 85.5% | 55.1% | 8.28% (active) | 0.909% (active) | 2.41% (active) | 89.6% | 88.3% | 7.91% (active) | 24.6% |  |
| CC1(C)CC[C@]2(C(=O)NCCCCCCN(CCCN)CCCN)CC[C@]3(C)C(=CC[C@@H]4[C@@]5(C)CC[C@H](O)C(C)(C)[C@@H]5CC[C@]43C)[C@@H]2C1 | 113% | 91.8% | 96.4% | 85.7% | 105% | 75.2% | 117% | 105% | 102% |  |
| COc1ccc(C(=NNS(=O)(=O)c2ccc(C)cc2)c2ccccc2)cc1OC | 101% | 95.4% | 98.9% | 77.4% | 98% | 80.7% | 98.3% | 102% | 98.3% |  |
| CCCCc1nc2c(N)nc3ccccc3c2n1Cc1ccc(OC)cc1 | 71.6% | 58.5% | 71.5% | 40.2% | 76.9% | 52.2% | 35.7% | 60.2% | 36.8% |  |
| CCCC/C(=C\c1ccc(O)c(O)c1)C(=O)NC(Cc1ccccc1)C(=O)C(=O)NCCc1ccc(OC)cc1 (stereo unspecified) | 98.8% | 83.3% | 95.3% | 93.4% | 96.2% | 96.5% | 85.7% | 97% | 85.4% |  |
| CC(C)(C)c1cc(NC(=O)Nc2ccc(-c3cn4c5c(sc4n3)CCc3cn(CCCN4CCCCC4)cc3-5)cc2)no1 | 108% | -80.5% (active) | -86.3% (active) | -70.3% (active) | -99.7% (active) | -97.2% (active) | 74.5% | 3.37% (active) | -10.9% (active) |  |
| O=C(CSc1nnc(-c2cccs2)n1-c1ccccc1)Nc1ccccc1F | 95.8% | 94.6% | 99.1% | 77.4% | 92.5% | 55.6% | 79.9% | 76.9% | 72% |  |
| CCN(CC)c1ccc(/C=N/NC(=O)c2ccc(NS(C)(=O)=O)cc2)c(O)c1 | 40.7% | 15.6% | 31.4% | 13.1% | 15.9% | 18.8% | 18.9% | 6.1% (active) | 9.84% (active) |  |
| Cc1ccc(C(=O)Nc2ccc(CNCCN3CCNCC3)c(C(F)(F)F)c2)cc1C#Cc1cnc2cccnn12 | 64% | 29.6% | 76.2% | 76.7% | 57% | 75.9% | -33.4% (active) | -39.7% (active) | -49.5% (active) |  |
| C=C(C)[C@@H]1CC[C@]2(COCCCNCCCN)CC[C@]3(C)[C@H](CC[C@@H]4[C@@]5(C)CC[C@H](O)C(C)(C)[C@@H]5CC[C@]43C)[C@@H]12 | 99.1% | -84.2% (active) | -78.8% (active) | -93% (active) | -98.6% (active) | -85.6% (active) | -16.1% (active) | -40.2% (active) | -34.5% (active) |  |
| O=C(CN1CCN(c2cc(=O)[nH]c3ccc(F)cc23)CC1)N(c1ccccc1)c1ccccc1 | 106% | 96.8% | 97.1% | 90.3% | 105% | 95.1% | 83.7% | 102% | 99.5% |  |
| O=C(CSc1nnc(-c2cccs2)n1-c1ccccc1)Nc1ccccc1 | 108% | 76.7% | 83.5% | 64.4% | 59.6% | 63.6% | 84.9% | 93.7% | 93.6% |  |
| CC[C@]12CC(C(=O)OC)=C3Nc4ccccc4[C@@]34CCN(C14)[C@@H]1c3cc4c(cc3O[C@@H]1[C@H]2O)NC1=C(C(=O)OC)C[C@@]2(CC)C3N(CC[C@@]143)C[C@H]1O[C@H]12 (stereo partly specified) | 40.8% | 26.1% | 31.1% | 7.33% (active) | 11.1% | 8.4% (active) | -46.1% (active) | 12.6% | 14% |  |
| CC1(C)C=Cc2cc(/C(N)=N/C(N)=N/c3nc4ccccc4s3)ccc2O1 | 110% | 30.7% | 52.4% | 64.9% | 88.7% | 65.3% | 114% | 46.3% | 61.8% |  |
| CC[C@]12C=CCN3CC[C@@]4(c5ccc(OC)cc5N(C)[C@H]4[C@@](O)(C(=O)OC)[C@@H]1OC(=O)CCN1CCc4ccccc4C1)[C@@H]32 | 108% | 88.6% | 99.4% | 71.6% | 99.3% | 80.3% | 94.5% | 82.6% | 80.5% |  |
| CC1=C(SCC(=O)OCCCCCC(C)C)C(=O)c2ccccc2C1=O | 99.1% | 82.5% | 83% | 62.9% | 85.7% |  | 107% | 91.3% | 79.4% | 133% |
| CN1CCN(c2ccc(Nc3nc(NCCCNS(=O)(=O)c4ccc(C(F)(F)F)cc4)c4sccc4n3)cc2)CC1 | -91% (active) | 0.826% (active) | -60.2% (active) | -85% (active) | -74.3% (active) | -76.9% (active) | -87% (active) | 6.25% (active) | 0.188% (active) |  |
| O=C(/C=C/c1ccc(F)cc1)Nc1cccc2cccnc12 | 107% | 91.4% | 101% | 84.1% | 105% | 91.4% | 114% | 105% | 105% |  |
| O=C(CCCCCCN1CC(=O)N2[C@@H](c3ccccc3Br)c3[nH]c4ccccc4c3C[C@H]2C1=O)NO | 39.3% | 62.5% | 66.3% | 58.4% | 70.2% |  | 74.7% | 17.7% | 6.43% (active) |  |
